Only some compounds are listed: those with a hit (about 1.7% of all), similar ones and a draw of the others.
PTHR1 ag = PTHR1 (human) receptor agonism; Q03431; hit rate 0.075% among 410,000; Potency, µM (highest dose often 115 µM), hits mostly activators; AID 743266; HEK293 GP2 PTHR1 cells, GloSensor cAMP luminescence, 1 h; also: nearly all actives have a fitted effect of over 55% in size
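HEK-293-derived GP2 cells expressing PTHR1 and a GloSensor cAMP reporter, 3,000/well, plated overnight, given luciferin plus IBMX (each 0.5 mM as added) for 1 h at 37 °C, then compound for 1 h at 37 °C. Luminescence was read after 15 min at room temperature.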
GLP-1R agonist = activates the human GLP-1 receptor; HEK293 GLP-1R CRE-luciferase, luminescence, 4-6 h; cells express a hypersensitive GLP-1R form; Potency, µM (top dose mostly 45.6 µM), actives largely listed as activators; hit rate 0.007% among 380,000
Target sequence (P43220 whole entry, looked up): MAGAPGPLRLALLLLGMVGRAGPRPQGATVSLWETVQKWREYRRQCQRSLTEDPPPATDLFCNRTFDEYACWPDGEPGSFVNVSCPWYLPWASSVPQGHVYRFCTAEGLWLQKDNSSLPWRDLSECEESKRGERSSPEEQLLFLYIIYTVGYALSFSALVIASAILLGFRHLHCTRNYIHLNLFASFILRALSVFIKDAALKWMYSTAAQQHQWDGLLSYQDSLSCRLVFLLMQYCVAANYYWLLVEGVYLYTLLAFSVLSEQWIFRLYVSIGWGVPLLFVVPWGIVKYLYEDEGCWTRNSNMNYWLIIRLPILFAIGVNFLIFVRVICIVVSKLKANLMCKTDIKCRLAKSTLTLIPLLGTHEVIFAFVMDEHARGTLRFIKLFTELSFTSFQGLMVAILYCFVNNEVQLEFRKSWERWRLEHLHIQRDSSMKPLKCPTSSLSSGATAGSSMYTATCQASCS
GLP1R inv ag = GLP-1 receptor (human) inverse agonism; HEK293 GLP-1R CRE-luciferase, luminescence, 24 h; GLP-1R form is constitutively active; P43220; hit rate 1.6% among 410,000; Potency, µM (top dose mostly 38.3 µM), actives largely listed as inhibitors; also: nearly all actives have a fitted effect of over 55% in size
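Assay principle: reduced luminescence from a cAMP-responsive reporter in HEK293 cells co-expressing a constitutively active GLP-1R. Conditions: 24 hr compound incubation, 37 deg C, 5% CO2.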
GLP1R cytotox = cytotoxic in the GLP-1 receptor inverse agonist counter-screen; HEK293 cAMP-luciferase reporter cells, luminescence, 24 h; Potency, µM (titrated, usually from 38.3 µM), hits mostly inhibitors; hit rate 0.13% among 410,000; AID 624418;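 also: loss of luciferase light is scored as toxicity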
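A 23 nL compound transfer followed 12 hours of cell culture at 37 deg C; exposure then lasted 24 hr. Luciferase assay detection reagent was dispensed and plates read for luminescence after a 12 min room-temperature wait.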
Hits are given with their value; 0 = inactive; ? = inconclusive; - = not tested or not shown; [ ] = another dose, or the depositor's remark. Calls follow the shape of the dose curve; as a rule, active = well fitted curve in the direction sought with a large enough effect; inconclusive = small, poorly fitted or top-dose-only effect, or another doubt; inactive = no such curve, though single readings can be large; an effect the other way counts as inactive or inconclusive.

SMILES	PTHR1 ag	GLP-1R agonist	GLP1R inv ag	GLP1R cytotox
O=C(CN1CCCCC1)N1c2ccccc2Oc2ccccc21	0	0	?	0
CCCCCCCN1C2=NCCCN2c2ccccc21	0	0	10µM	0
CC(C)CNS(=O)(=O)c1ccc(CCC(=O)Nc2cc(Cl)ccc2Oc2ccccc2)cc1	0	0	13µM	0
CCN1CCN(C(=O)Cn2nc(-c3ccc(Cl)cc3)ccc2=O)CC1	0	0	2.82µM	0
O=C(c1ccc2c(c1)N(Cc1ccc(Cl)cc1)C(=O)c1ccccc1S2(=O)=O)N1CCCCCC1	0	0	?	0
CC(C)(C)c1nnc(NS(=O)(=O)c2ccccc2)s1	-	0	-	-
CN(C)CCCNC(=O)/C=C/c1ccc2c(c1)OCO2	0	0	0	0[1.53 µM]
Cc1cc(Cl)ccc1OC(C)C(=O)N1CCCN(C(=O)C(C)Oc2ccc(Cl)cc2C)CC1 (centres undefined)	0	0	5µM	?
O=[N+]([O-])c1ccc(NN=Cc2cc(Br)ccc2O)nc1	0	0	2.8µM	?
CCCCN1CC(COCc2ccccc2)Oc2cccc(Oc3ccc(C)cc3)c2S1(=O)=O (centres undefined)	0	0	7.94µM	0
COc1ccc(-c2cn3cccnc3n2)cc1NC(=O)Nc1cc(C)ccc1C	0	-	?	0
Cc1oc2ccc(O)c(CN3CCCC3)c2c1C(=O)Nc1cccc(Cl)c1C	0	-	0	0
CNC(=O)C1CCC(Cn2c(=O)c3sccc3n(CC(=O)NCc3ccccc3)c2=O)CC1 (centres undefined)	?	-	0	0
O=C(CCC(=O)c1ccc(F)cc1)Nc1ccc(Cl)cc1	0	-	0	0
COCCNC(=O)c1ccccc1NC(=O)c1nsc2ccccc12	0	-	0	0
NC(=S)NN=C1c2cc(OCCN3CCOCC3)ccc2-c2ccc(OCCN3CCOCC3)cc21	0	0	7.94µM	1.41µM
CC(CNC(=O)C1CCN(Cc2cc3ccccc3n2Cc2ccccc2)CC1)c1ccccc1 (centres undefined)	0	-	10µM	0
Cc1nc([N+](=O)[O-])cn1-c1ccc([N+](=O)[O-])cc1	-	0	-	-
COc1ccc(-n2cc(CNCCc3ncc(C)[nH]3)c(-c3ccccc3Cl)n2)cc1	0	0	?	0
CCc1ccc(NC(=O)c2c(Cl)nc(C)c(Cl)c2C)cc1	0	0	4µM	0
COc1ccc(Oc2ccccc2/C=N/O)cc1	0	0	1µM	0
CNc1sc(C(=O)c2cccs2)c(N)c1-c1nc2ccccc2s1	0	0	?	?
CC(Oc1cccc(Br)c1)C(=O)NNC(=O)c1ccccn1 (centres undefined)	0	0	11µM	?
COc1cc(NC(=O)CN2C(=O)NC3(CCOc4ccccc43)C2=O)cc(OC)c1 (centres undefined)	0	0	0	0
CC(C)(C)c1cc(C(=S)N2CCCC2)cc(C(C)(C)C)c1O	0	0	8.91µM	0
SMILES	PTHR1 ag	GLP-1R agonist	GLP1R inv ag	GLP1R cytotox
Cc1cc2oc(=O)c(CC(=O)NCCc3ccccc3F)c(C)c2c2occ(C(C)(C)C)c12	0	-	?	0
COc1cc(/C=C2/C(=O)NN(c3ccccc3)C2=O)cc(Br)c1O	0	0	?	0
CN(CC(=O)NC(=O)NCc1ccccc1)Cc1cccc(Cl)c1Cl	0	0	10µM	0
COc1ccc(C(=O)N/N=C/c2ccccc2OC(=O)c2ccccc2)cc1	0	?	10µM	0
O=c1[nH]c(=S)[nH]c2nc(-c3ccccc3)cnc12	0	0	0	0
CC(C)(C)c1ccc(C(=O)NCCc2csc(-c3ccc(Cl)cc3)n2)cc1	0	-	10µM	0
CCN(CC)CCNC(=O)c1ccc2c(c1)NC(=O)C(CS(=O)(=O)Cc1ccc(F)cc1Cl)N2 (centres undefined)	?	-	0	0
CC(C)(CO)Cc1cc(C(C)(C)C)c(O)c(C(C)(C)C)c1	0	?	7.1µM	0
N=c1n(CCN2CCCCC2)c2ccccc2n1CC(=O)c1ccc(Cl)c(Cl)c1	0	0	5.6µM	?
O=C(N/N=C/c1c[nH]c2ccccc12)C1CC1(c1ccccc1)c1ccccc1 (centres undefined)	0	0	4.5µM	?
CC(=O)c1sc2c(c1OC(=O)c1ccc(Cl)cc1Cl)c(=O)n(-c1ccccc1)c(=S)n2-c1ccccc1	0	0	7.94µM	0
COc1cccc(NC(=O)CSc2nc(=O)n(Cc3cccnc3)c3c2CCC3)c1	0	-	0	0
CCOC(=O)CC(=O)CSc1nc2c(sc(=S)n2-c2ccc(C)c(C)c2)c(=O)[nH]1	0	0	8.9µM	0
CCn1c(CSCc2ccc(F)cc2)nnc1SCC(=O)N1CCN(c2ccccc2)CC1	0	0	?	0
CCCCCCCC(=O)CC[C@H]1[C@@H](C/C=C/CCCC(=O)OC(C)C)[C@@H](O)C[C@H]1O	-	0	-	-
COc1ccc2nc(C)cc(Nc3ccc(Cl)c(Cl)c3)c2c1	0	-	?	?
COc1nnc(-c2ccc(N3CCCCC3)c(NC(=O)c3ccccc3Cl)c2)c2ccccc12	0	-	3.5µM	0
O=C(N/N=C/c1ccc(F)cc1)c1cc(-c2ccccn2)nc2ccccc12	0	0	0	0
COc1cccc(/C=C2\SC(=S)N(CCCC(=O)N(CCO)c3ccccc3)C2=O)c1	0	0	4.5µM	0
Cc1ccc(-n2nnc(-c3nsc(NC(=O)c4ccccc4C)n3)c2C)cc1Cl	0	-	0	0
CC1CCc2c(sc3nc(C4CC4)nc(N4CCN(C(=O)c5ccco5)CC4)c23)C1 (centres undefined)	0	0	5.6µM	?
COc1ccc(OC)c(NC(=O)c2oc3c(c2C)-c2nn(Cc4ccc(Cl)cc4)cc2CC3)c1	0	-	0	0
CCOC(=O)CNC(=O)c1ccc(C)cc1	0	0	0	0
O=C(Cn1cnnn1)N[C@@H]1C(=O)N2C(C(=O)O)=C(CSc3nncs3)CS[C@H]12	-	0	-	-
CCOC(=O)C(C)N1C(=O)S/C(=C/c2cc(C)n(-c3ccccn3)c2C)C1=O (centres undefined)	0	0	10µM	0
CCCCOc1ccc(NC(=O)CSc2cccc3cccnc23)cc1	0	0	2.8µM	?
CCCCNc1ccc(C(=O)OCCN(CC)CC)cc1	-	0	-	-
S=C(N/N=C/c1ccccc1Cl)Nc1ccccc1	0	0	?	4µM
CC(C)c1ccc(NC(=O)c2cc(S(=O)(=O)N(C)C3CCCCC3)ccc2F)cc1	0	-	10µM	0
